Results filed as inconclusive are left out. Active and inactive are the calls of the source. The calls were made as follows: active = hit-call score of the fitted dose curve at least 0.9, where 1 is the maximum; inconclusive = response in the unintended direction; inactive = score below 0.9.

The values below come from PubChem BioAssay (EPA / NIEHS).

The target in this assay is Retinoic acid receptor RXR-alpha (Homo sapiens) (UniProt P19793). Briefly: ATG_RXRa_TRANS: Attagene TRANS-FACTORIAL HepG2 Assay for human Retinoid X Receptor alpha (RXRa) (AID 2283012). As to the method: ATG_TRANS is a cell-based, multiplexed-readout assay that uses HepG2, a human liver cell line, with measurements taken at 24 hours after chemical dosing in a 24-well plate.ATG_RXRa_TRANS is one of 30 assay component(s) measured or calculated from the ATG_TRANS assay. It is designed to make measurements of mRNA induction, a form of inducible reporter, as detected with fluorescence intensity signals by Reverse transcription polymerase chain reaction (RT-PCR) and Capillary electrophoresis technology.Data from the assay component ATG_RXRa_TRANS was analyzed into 1 assay endpoint. This assay endpoint, ATG_RXRa_TRANS, was analyzed in the positive analysis fitting direction relative to DMSO as the negative control and baseline of activity. Using a type of inducible reporter, measures of mRNA for gain-of-signal activity can be used to understand the reporter gene at the transcription factor-level as they relate to the gene RXRA. Furthermore, this assay endpoint can be referred to as a primary readout, because this assay has produced multiple assay endpoints where this one serves a reporter gene function. To generalize the intended target to other relatable targets, this assay endpoint is annotated to the nuclear receptor intended target family, where the subfamily is non-steroidal.
Chain of Retinoic acid receptor RXR-alpha (Homo sapiens) (P19793 whole entry, looked up): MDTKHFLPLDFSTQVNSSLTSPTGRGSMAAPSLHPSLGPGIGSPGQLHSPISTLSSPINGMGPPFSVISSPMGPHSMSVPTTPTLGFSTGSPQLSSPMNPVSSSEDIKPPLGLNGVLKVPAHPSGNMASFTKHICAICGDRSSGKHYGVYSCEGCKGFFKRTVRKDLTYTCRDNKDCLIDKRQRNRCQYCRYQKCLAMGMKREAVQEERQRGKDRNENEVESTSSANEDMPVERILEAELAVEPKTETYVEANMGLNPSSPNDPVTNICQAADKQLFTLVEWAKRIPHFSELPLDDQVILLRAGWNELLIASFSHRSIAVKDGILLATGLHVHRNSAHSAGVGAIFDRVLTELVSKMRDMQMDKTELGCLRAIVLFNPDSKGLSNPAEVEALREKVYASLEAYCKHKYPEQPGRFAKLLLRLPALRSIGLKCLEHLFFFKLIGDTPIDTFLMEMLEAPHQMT
Human liver HepG2 cells are transiently transfected with multiple reporter transcription units (MRTUs) in 6-well plates using FuGene 6 reagent (Roche; 3 ml FuGene/1 mg DNA). The MRTU constructs are regulated by a cis-regulating element (promoter). […] A major difference between the CIS and TRANS system is that in CIS activities of endogenous TFs are measured, whereas the TRANS assay evaluates changes in activities of exogenous, chimeric NR-Gal4 proteins. […] At the end of 24 hour incubation, total RNA was isolated using TriZol reagent (Invitrogen). The isolated RNA is then reverse-transcribed using oligo(dT) primer and Mo-MLV reverse transcriptase (Invitrogen) with DNAse I (Ambion) treatment for 30 min. The one-tenth of the produced cDNA was amplified by PCR using Taq DNA polymerase (Invitrogen) and two reporter sequence-specific primers. The PCR products were fluorescently labeled by primer extension with 6-arboxyfluorescein (6-FAM) 5'-labeled reporter sequence-specific primer (2 min at 95 C, 20 s at 68 C and 10 min at 72 C) and these products were digested with 5U of HpaI (New England Biolabs) for 2h at 37 C. The fragments were purified using Qiaquick PCR columns (Qiagen), analyzed on an ABI 3130xL genetic analyzer (Applied Biosystems) with peak positions identified by using a set of X-rhodamine (ROX)-labeled MapMarker1000 molecular weight standards (BioVentures). The raw capillary electrophoresis data was processed using Attagraph software (Attagene).
Regarding `CCCCn1cc[n+](C)c1`, the compound was called inactive.
Regarding `CC[N+](CC)(CC(=O)Nc1c(C)cccc1C)Cc1ccccc1`, the result was inactive.
As for `CC(C)CC(=O)CC(C)C`, the outcome was inactive.
The same measure, in the same setting: as for `C=CC(C)(CCC=C(C)C)OC(=O)c1ccccc1` (stereo not given), the entry is “inactive”; as for `CC(C)n1c(/C=C/[C@@H](O)C[C@@H](O)CC(=O)O)c(-c2ccc(F)cc2)c2ccccc21`, “inactive”.
The same measure, in the same setting: as for `CCCCCCCCCCC1CO1` (stereo not given), the entry is “inactive”; as for `CCCCCCCCCCCCCCCCCC[N+](C)(C)C`, “inactive”.
A word on the AC50: it is the concentration giving half of the maximal activity seen. Consider `O=C1CCCCCCCCCCCCCC1`, for which the AC50 was 26.5 µM (active).
With `Cc1ccnc(N)c1`, the call was inactive.
Still for that read-out and setting: as for `CC(O)(P(=O)(O)O)P(=O)(O)O`, the entry is “inactive”.
`CCOC(=O)CC(=O)OCC`: the compound was called inactive.
In the case of `O=C1NC(=O)[C@@H]2CC=CC[C@H]12`, the outcome was inactive.
The same measure, in the same setting: as for `c1ccc2c(c1)Oc1ccccc1S2`, the entry is “inactive”; as for `Oc1ccc(Oc2ccccc2)cc1`, “inactive”; as for `Oc1cccc2ccccc12`, “inactive”.
In the case of `CCCCCCCCCC/C=C/C1CC(=O)OC1=O` (stereo not given), the compound was called inactive.
For `CC(C)(C)NC(=O)[C@@H]1CN(Cc2cccnc2)CCN1C[C@@H](O)C[C@@H](Cc1ccccc1)C(=O)N[C@H]1c2ccccc2C[C@H]1O`, the outcome was inactive.
Still for that read-out and setting: as for `C[C@H]1C[C@H]2[C@@H]3CCC4=CC(=O)C=C[C@]4(C)[C@@]3(F)[C@@H](O)C[C@]2(C)[C@@]1(O)C(=O)CO`, the entry is “inactive”.
Take `CCCCCCCCCCCCCC`: the compound was classed as inactive.
The same measure, in the same setting: as for `CC(=O)OC(C)(C)Cc1ccccc1`, the entry is “inactive”; as for `O=C(O)/C=C\C(=O)O`, “inactive”; as for `CN(C)c1ccc(C(c2ccccc2)c2ccc(N(C)C)cc2)cc1`, “inactive”.
Still for that read-out and setting: as for `CC/C=C\CC1=C(C)CCC1=O`, the entry is “inactive”; as for `CC1=CCCC(C)(C)C12CCC(C)O2` (stereo not given), “inactive”.
On the same count and under the same terms, as for `c1ccc(CNc2ncnc3nc[nH]c23)cc1`, the entry is “inactive”; as for `CCOC(=O)c1ccccc1`, “inactive”.
`c1cc(N(CC2CO2)CC2CO2)ccc1Cc1ccc(N(CC2CO2)CC2CO2)cc1` (stereo not given): the compound was called inactive.
Turning to `C=C(C)C(=O)OCCCCCC`, the compound was classed as inactive.
The same measure, in the same setting: as for `CCC(C)C1N=C(C)C(C)S1` (stereo not given), the entry is “inactive”.
Same read-out and setting: as for `C=CN1CCCCCC1=O`, the entry is “inactive”; as for `O=C(OCc1ccccc1)c1ccccc1`, “inactive”; as for `Cc1ccccc1S(=O)(=O)O`, “inactive”.
With `C=C1CC[C@H]2C[C@@H]1C2(C)C`, the outcome was inactive.
`N#CCN(CC#N)CCN(CC#N)CC#N`: the outcome was inactive.
Same read-out and setting: as for `CC(C)CC(=O)CC(C)CC(C)C` (stereo not given), the entry is “inactive”; as for `CCCCC(CC)COC(=O)CS` (stereo not given), “inactive”.
The same measure, in the same setting: as for `CN(C)CCCN1c2ccccc2CCc2ccc(Cl)cc21`, the entry is “inactive”; as for `F[B-](F)(F)F`, “inactive”; as for `CCCC(=O)OC/C=C(\C)CCC=C(C)C`, “inactive”.
The same measure, in the same setting: as for `O=C1NC(=O)C2CC=CCC12` (stereo not given), the entry is “inactive”.
